The record followed here is PubChem BioAssay AID1626 (SRMLSC, 2009).

Hit rate of the full screen: of about 220,000 compounds, about 2,000 (0.91%) were called active. Roughly 2% stayed inconclusive and do not appear here. These entries were drawn from the full list. Potency and affinity values are given separately. Unmarked numbers belong to inactive results. Rule as the data show it: inconclusive = inhibition above about 80% without an active follow-up result; inactive = below that; test concentration not stated here.

This experiment in a line: M. tuberculosis H37Rv growth inhibitors, H37Rv strain (AID 1626).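 Also: bacteria incubated seven days before Alamar blue readout; 0% = bacteria only wells and 100% = bacteria with antibiotic wells.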 The settings on record: active compounds read high, concentration not given here.
The inhibition is the relative decrease from the control value, in per cent. `Cc1cccn2c(=O)c(/C=N/O)c(Nc3ccccc3F)nc12`: the inhibition is -2.23%.
With `CCOC(=O)c1cccc(NC(=O)CN(c2ccc(C)cc2)S(=O)(=O)c2c(C)n[nH]c2C)c1`, the inhibition is -3.83%.
To `Cc1ccc(Nc2nc(N)nc(CCl)n2)cc1` belongs 73.8%; to `COc1cccc(Nc2nc(N)nc(CCl)n2)c1`, 75.6%.
In the case of `CCOC(=O)CSc1nc(-c2ccccn2)ncc1OC`, the inhibition is 10.3%.
For `COc1cnc(-c2ccccc2)nc1Sc1ccccc1` the value was -2.28%; for `COc1ccccc1-c1nc(-c2ccccn2)no1`, 0.6%.
For the compound `COc1cnc(N(C)C)nc1Sc1ccc(Cl)cc1`, the inhibition was -2.94%.
Turning to `COc1cccc(-c2nc(-c3ccccn3)no2)c1OC`, the inhibition was -1.55%.
Regarding `COc1ccc(Sc2cc(C(F)(F)F)nc(-c3ccccn3)n2)cc1`, the inhibition is 4.59%.
To `Cc1ccc(SCc2nc(-c3ccccn3)no2)cc1` belongs 11.6%; to `FC(F)(F)c1cc(Sc2ccccc2)nc(-c2ccccn2)n1`, 4.07%; to `c1ccc2c(N3CCCCC3)nnc(N3CCCCC3)c2c1`, -2.8%.
To `Cc1nc(-c2ccccc2)sc1C1(C)CC(c2ccc(C#N)cc2)=NO1` (stereo unspecified) belongs -5.09%; to `Cc1cnc(C(=O)OCC(=O)Nc2cc(Cl)cc(Cl)c2)cn1`, -2.03%.
In the case of `CC(=O)N1CCC2(CC1)CC(=O)c1cc(OCC(=O)NCc3ccc(C)cc3)ccc1O2`, the inhibition was 4.89%.
For `CCOc1ccc(Cc2noc3c2C(=O)CC(C)(C)C3)cc1OCC` the value was 5.77%.
For `O=C(CNc1cc(S(=O)(=O)N2CCCC2)ccc1OCC(F)(F)F)Nc1cc(Cl)cc(Cl)c1` the value was 0.25%; for `CCC12CN3CCN(CC(C3)C1O)C2` (stereo unspecified), -8.91%.
On to `CCOC(=O)C(NC(=O)CC(C)C)(Nc1sc(C)c(CC)c1C#N)C(F)(F)F` (stereo unspecified), for which the inhibition is -1.9%.
To `NCC(c1ccccc1)c1c[nH]c2ccccc12` (stereo unspecified) belongs -2.1%; to `OC(CNCc1cccc(Cl)c1)c1ccccc1` (stereo unspecified), 6.44%.
Turning to `COc1ccc(C2=NCCn3cccc32)c(OC)c1`, the inhibition is 4.72%.
Take `Cc1ccn2c(NC3CCCC3)c(-c3ccncc3)nc2c1`: the inhibition was -0.8%.
For `Cc1ccc(-c2nc3ncccn3c2Nc2ccccc2C)o1`, the inhibition is 10.9%.
For `Cc1ccc(Nc2c(-c3ccccc3)nc3cnccn23)cc1` the value was 3.65%; for `Cc1ccn2c(Nc3ccccc3C)c(-c3ccncc3)nc2c1`, -1.59%.
For the compound `Cc1ccn2c(Nc3ccc4c(c3)OCO4)c(-c3ccccn3)nc2c1`, the inhibition is 12.5%.
Take `Cc1ccn2c(NC3CCCC3)c(-c3cccs3)nc2c1`: the inhibition was -6.97%.
As for `Cc1ccccc1Nc1c(-c2cccnc2)nc2ccccn12`, the inhibition was 3.53%.
To `Cc1ccn2c(Nc3ccccc3C)c(-c3cccnc3)nc2c1` belongs 3.46%.
